Laboratory results: PubChem BioAssay (Tox21)
Inconclusive results are not listed. A number with no mark means an inactive call. The source made the active and inactive calls. Calls follow the shape of the full dose curve.

test: p53 small molecule agonists, cell-based qHTS assay with human liver microsomes (AID 1963577); details: HCT-116 p53RE-bla with human liver microsomes, ratio, 16 h; series mostly up to 66 µM; activation: at the top concentration;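 also: p53 response element beta-lactamase reporter cells with liver microsomes plus NADPH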
Source text: National Center for Advancing Translational Sciences [NCATS]
Division of Preclinical Innovation [DPI]
U.S. Environmental Protection Agency [EPA]
National Institutes of Environmental Health Sciences [NIEHS]
National Toxicology Program [NTP]
U.S. Food and Drug Administration [FDA]
p53, a tumor suppressor protein, is activated following cellular insult, including DNA damage and other cellular stresses. The activation of p53 regulates cell fate by inducing DNA repair, cell cycle arrest, apoptosis, or cellular senescence. The activation of p53, therefore, is a good indicator of DNA damage and other cellular stresses. […] The activation of the reporter gene under culture conditions can be detected by fluorescence intensity.
Tox21 Assay Protocol Summary:
The p53RE-bla cells were dispensed at 4,000cells/3ul/well in 1536-well black-clear bottom plates. After the assay plates were incubated at 37 C, 5% CO2 incubator for 5 hours, 23 nL of compounds dissolved in DMSO, positive controls or DMSO only was transferred to the assay plate. Following compound addition, 3 uL of human liver microsomes (XenoTech, Kansas City, KS) at final concentration of 0.5 mg/mL and 1uL of Beta-Nicotinamide adenine dinucleotide 2-phosphate (NADPH) at final concentration of 0.5 mg/mL were transferred to the assay plate. The plates were incubated at 37 C for 16 hours. 1 uL of LiveBLAzer detection mixture was added to each well and the plates were incubated at room temperature in the dark for 2 h.
% is scaled to controls: 0 for no effect and ±100 for the full control effect.

Row | SMILES | activation | Potency
1 | C[C@@H]1O[C@@H](O[C@@H]2C=C3CC[C@@H]4[C@H](CC[C@]5(C)[C@@H](c6ccc(=O)oc6)CC[C@]45O)[C@@]3(C)CC2)[C@H](O)[C@H](O)[C@H]1O | -15.5% [at 30.3 µM] | –
2 | Cc1cc(C(C)(C)c2ccc(O)c(C)c2)ccc1O | -0.717% | –
3 | CN(C)CCCCCCN(C)C | 0.916% | –
4 | Cc1cccc(OP(=O)(Oc2cccc(C)c2)Oc2cccc(C)c2)c1 | 4.5% | –
5 | C=CC(=O)OCCCCOC(=O)C=C | -7.95% | –
6 | CC1(C)CN=C(NN=C(/C=C/c2ccc(C(F)(F)F)cc2)/C=C/c2ccc(C(F)(F)F)cc2)NC1 | -4.62% | –
7 | O=C1NCN(c2ccccc2)C12CCN(CCCOc1ccc(F)cc1)CC2 | 3.62% [at 30.3 µM] | –
8 | O=S1(=O)OCC2C(CO1)C1(Cl)C(Cl)=C(Cl)C2(Cl)C1(Cl)Cl (stereo not given) | -3.27% | –
9 | C=C(Cl)Cl | 4.41% | –
10 | C=CCC1([C@H](C)CCC)C(=O)NC(=O)NC1=O | -2.71% | –
11 | CCOC(=O)/C=C(C)/C=C/C[C@@H](C)CCCC(C)C | -3.45% | –
12 | COC(=O)N(C(=O)N1COC2(C(=O)OC)Cc3cc(Cl)ccc3C2=N1)c1ccc(OC(F)(F)F)cc1 (stereo not given) | -8.68% [at 30.3 µM] | –
13 | CC[N+]1(C)CCCC(OC(=O)C(O)(c2ccccc2)c2ccccc2)C1 (stereo not given) | -1.53% [at 30.3 µM] | –
14 | CCCOC(=O)Cc1ccc(OCC(=O)N(CC)CC)c(OC)c1 | 1.65% [at 30.3 µM] | –
15 | O=c1ssc(Cl)c1Cl | 4.38% | –
16 | CCCCP(CCCC)CCCC | 2.3% | –
17 | Clc1c(Cl)c(Cl)c(Cl)c(Cl)c1Cl | -0.641% [at 5.99 µM] | –
18 | CCC1COC(Cn2cncn2)(c2ccc(Cl)cc2Cl)O1 (stereo not given) | -7.14% | –
19 | Cc1nc2ccccc2c(=O)n1-c1ccccc1Cl | -2.17% | –
20 | C[C@@H]1C[C@@H]([C@H](O)CC2CC(=O)NC(=O)C2)C(=O)[C@@H](C)C1 | – | inactive

Row | SMILES | activation | Potency
21 | CN1CCc2cc(Cl)c(O)cc2[C@H]2c3ccccc3CC[C@@H]21 | -2.05% [at 30.3 µM] | –
22 | CCCCCC[N+](=O)[O-] | -0.385% | –
23 | Clc1ccc(CSC(Cn2ccnc2)c2ccc(Cl)cc2Cl)cc1 (stereo not given) | -7.52% [at 30.3 µM] | –
24 | Cc1ccccc1C(=O)Nc1cccc(OC(C)C)c1 | -4.68% | –
25 | CCOc1ccc(C(C)(C)COCc2cccc(Oc3ccccc3)c2)cc1 | 0.427% | –
26 | CC(Cc1ccccc1)NCc1ccccc1Cl (stereo not given) | -0.386% [at 30.3 µM] | –
27 | COc1cc(CCN)cc(OC)c1OC | 14.7% | –
28 | CCOC(=O)C(Cl)C(C)=O (stereo not given) | 0.114% | –
29 | CC(=O)c1ccc(-c2ccccc2)cc1 | -14.7% | –
30 | CC(=O)/C=C/c1ccc2c(c1)OCO2 | -7.73% | –
31 | Clc1ccc(-c2ccc(Cl)c(Cl)c2Cl)c(Cl)c1Cl | 0.744% | –
32 | C[N+]1(CCF)[C@@H]2CC[C@H]1CC(OC(=O)C(O)(c1ccccc1)c1ccccc1)C2 (stereo not given in full) | -0.453% [at 30.3 µM] | –
33 | O=C(O)c1cc[c]([Hg][Cl])cc1 | -5.25% | –
34 | ClC(Cl)=C(Cl)Cl | 3.6% | –
35 | Nc1ccc([N+](=O)[O-])cc1Cl | -0.147% | –
36 | C[C@H]1[C@@H]2Cc3ccc(O)cc3[C@@]1(C)CCN2C | -5.5% [at 172 µM] | –
37 | Nc1ccc(Cc2ccc(N)c(Cl)c2)cc1Cl | -15.7% | –
38 | Cc1cc(C(C)(C)c2cc(C)c(O)c(C)c2)cc(C)c1O | 0.624% | –
39 | Oc1ccccc1Br | 0.883% | –
40 | CCN(C(C)=O)c1cccc(-c2ccnc3c(C#N)cnn23)c1 | -5.88% [at 30.3 µM] | –
